Test results: PubChem BioAssay AID743343 (Broad Institute, 2014)
Results with a measured potency or affinity are listed apart. Calls of active or inactive are those of the source. How the calls were made is not given here.

system: Drosophila melanogaster bursicon receptor LGR2 (rickets); assay: blockers of bursicon-stimulated LGR2 cAMP reporter – cell-based, HEK293, CRE-luciferase reporter, cherry pick, set 2, dose response (AID 743343); conditions: bursicon-induced cAMP antagonist; series mostly up to 35 µM

outcome, inactive:
CCCCN(Cc1ccccc1)S(=O)(=O)c1cc2c(cc1Br)CC(C)N2C(C)=O (stereo not drawn), Cc1ccc(S(=O)(=O)Nc2ccc3c(c2)CC(=O)N([C@H](C)CO)C[C@H](C)[C@H](CN(C)Cc2ccc(Cl)c(Cl)c2)O3)cc1, Cc1ccc(CNS(=O)(=O)c2ccc3c(c2)CCN3C(=O)CCCC(=O)O)cc1, CC(=O)N1CCc2cc(S(=O)(=O)C(C)CC(=O)NCc3ccco3)ccc21 (stereo not drawn), COc1ccc(S(=O)(=O)N2CCOCC2)cc1NC(=O)COc1ccc(C)cc1, COC(=O)c1ccc(Nc2cc(C)nc3ccc(C)cc23)cc1, O=C(C[C@H]1C=C[C@@H](NC(=O)C2CCC2)[C@H](CO)O1)NCCCN1CCOCC1, CC(C)N(C(=O)COC(=O)c1ccccc1C(=O)c1ccc(Cl)c([N+](=O)[O-])c1)C(C)C, CN(c1ccccc1)S(=O)(=O)c1cccc(NC(=O)c2cc(=O)c3ccccc3o2)c1, COc1ccc(S(=O)(=O)N2CCN(C(=O)c3ccc(C)o3)CC2)cc1, CCn1cc(S(=O)(=O)Nc2cccnc2)cn1, CC(=O)Nc1cccc(-c2ccnc3c2CC(C(=O)NCc2cccnc2)O3)c1 (stereo not drawn), CO[C@H]1CN(C)C(=O)c2ccc(NC(=O)C3CC3)cc2OC[C@@H](C)N(C(=O)Cc2ccccn2)C[C@H]1C, C[C@H](CO)N1C[C@H](C)[C@@H](CN(C)S(=O)(=O)c2cccs2)Oc2c(cccc2N(C)C)C1=O, C[C@H](CO)N1C[C@H](C)[C@H](CN(C)C(=O)CN2CCOCC2)Oc2ncc(C#CCN(C)C)cc2C1=O, O=C(NCc1ccco1)c1cc(NS(=O)(=O)c2cccc([N+](=O)[O-])c2)ccc1O, O=C(c1ccc2c(c1)OCCO2)C1CCN(S(=O)(=O)c2ccc(F)cc2)CC1, C[C@H]1CN([C@@H](C)CO)C(=O)Cc2cc(NC(=O)Nc3ccc(F)cc3)ccc2O[C@H]1CN(C)CC1CCCCC1, COc1ccc2c3c([nH]c2c1)[C@H](CO)N(C(C)=O)CC31CCN(C(=O)CN2CCOCC2)CC1, Cc1ccc2nc(NC(=O)CCCC(=O)O)sc2c1, Cc1ccc(-n2cc(CN(C)Cc3nccn3C)c(-c3cccc(C)c3)n2)cc1, COc1ccc(NC(=O)Nc2ccc3c(c2)CC(=O)N([C@@H](C)CO)C[C@@H](C)[C@H](CN(C)Cc2ccncc2)O3)cc1, COc1ccccc1N1CCN(C(=O)c2sc3nc(-c4ccc(F)cc4)cn3c2C)CC1, CCCCOc1cc(NCc2ccccc2)c2ncn(C(C)C)c2c1, CCOC(=O)c1c(C)n(C)c2ccc(OCC(O)CNCCc3ccccc3)cc12 (stereo not drawn), Cc1ccc(S(=O)(=O)N2[C@@H](CO)CO[C@H]2CC(=O)OCc2ccccc2)cc1, CCOC(=O)C1=CCN(S(=O)(=O)c2ccccc2C)C1c1cccc(C)c1 (stereo not drawn), O=C(CN1CCOc2ccccc21)NCc1ccc(F)cc1, C[C@@H]1CN([C@H](C)CO)C(=O)c2cc(C#CCN(C)C)cnc2O[C@@H]1CN(C)C(=O)CN1CCOCC1, Cn1cnc(S(=O)(=O)N2C[C@@H](O)COC[C@H]3O[C@H](CC(=O)NC4CCCC4)CC[C@@H]32)c1, C[C@@H]1CN([C@H](C)CO)C(=O)CCCn2nncc2CO[C@H]1CN(C)C(=O)Nc1cccc2ccccc12, COc1ccc(-c2noc(CCC(=O)N3CCN(c4ccc(Cl)cc4)CC3)n2)cc1, N#C[C@H]1[C@@H](c2ccc(C3=CCCCC3)cc2)[C@H](CO)N1C(=O)c1ccccn1, Cn1nnnc1SCC(=O)N1CCN(C(=O)c2ccco2)CC1, Cc1noc(C)c1S(=O)(=O)Nc1cccc2c1O[C@H](CN(C)C(=O)Nc1ccc(F)cc1)[C@H](C)CN([C@H](C)CO)C2=O, c1ccc(COc2cccc(-c3cc4nc(NCCCn5ccnc5)ccn4n3)c2)cc1, O=C(NCc1ccc(F)cc1)c1cc(C2CCCCN2S(=O)(=O)c2cccs2)on1 (stereo not drawn), Cn1c(=O)c2cc(NC(=O)NCc3ccccc3)ccc2n1C/C=C/c1ccccc1
